# Where “and” joins values, the source holds several entries; their conditions need not be identical. Equal values may be shown once. Results filed as inconclusive are left out. A call without a number means that no potency is given here. Calls of active or inactive are those of the source. Unless noted, calls come from the whole dose curve; as a rule, active = well fitted curve in the direction sought with a large enough effect; inconclusive = small, poorly fitted or top-dose-only effect, or another doubt; inactive = no such curve, though single readings can be large; an effect the other way counts as inactive or inconclusive.
# Tests used:
# [1] = target: 3',5'-cyclic-AMP phosphodiesterase 4B (Homo sapiens) (UniProt Q07343); test: qHTS Assay for Inhibitors of PDE-IV (AID 607; active = well fitted activation curve with a large enough effect in the main read-out, with a control signal flat, not every such curve was filed as active); settings: HEK293 ACTOne CNG channel cells, membrane potential fluorescence; series mostly up to 22.9 µM
# How it was run: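 The readout is membrane depolarisation from a cAMP-sensing CNG channel, detected with a potential dye at ex 535/em 590. Cells were HEK293-derived (endogenous PDE-IV) at 1000 cells/well, titrated up to 22.9 uM final.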
# [2] = Cell Viability - Mesenchymal (AID 546); settings: mesenchymal cells viability, qHTS; series mostly up to 91.7 µM;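 note: cells exposed to compound for 40 hours before reading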
# How it was run: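 Human kidney mesenchymal cells from normal renal glomeruli, 1000 cells/well, rested 5 hr at 37 °C, then treated 40 hr at 37 °C in complete medium. Cellular ATP read by CellTiter-Glo luminescence; AC50 from Hill-equation fits.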
# [3] = Cellular Toxicity (caspase-3) HepG2 (AID 654); settings: HepG2 caspase-3 activation, luminescence, 0% = DMSO only, 100% = tamoxifen; series mostly up to 92.2 µM;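 note: cells exposed to compound for 16 hours before reading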
# How it was run: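 Cells plated 5 hr at 37 °C, compound added, incubated 16 hr at 37 °C. Caspase-Glo 3/7 reagent followed, 20 min at room temperature, then luminescence read. Activation scored as signal increase; AC50 from Hill fit.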
# [4] = Cellular Toxicity (caspase-3) Jurkat (AID 655); settings: Jurkat caspase-3 activation, luminescence; series mostly up to 92.2 µM;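 note: cells exposed to compound for 16 h at 37 °C before reading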; note: potency is the fitted concentration of half-maximal effect
# How it was run: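 Luminescent Caspase-Glo 3/7 read-out (20 min, room temperature) after 16 h compound treatment at 37 C of 5000 Jurkat cells per well. AC50 derived by Hill-equation fitting, scaled between DMSO basal and 100 uM tamoxifen stimulation.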
# [5] = Cellular Toxicity (caspase-3) HUV-EC-C (AID 656); settings: HUV-EC-C cells, caspase-3 activation (apoptosis), vehicle = 0, 100 µM tamoxifen = 100%; series mostly up to 92.2 µM
# How it was run: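 Luminescent Caspase-Glo 3/7 readout after 16 h, 37 °C compound exposure of HUV-EC-C endothelial cells, 1000 per well, complete medium. AC50 derived by Hill fitting, with DMSO as baseline and 100 uM tamoxifen as full activation.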
# [6] = Cellular Toxicity (caspase-3) SHSY5Y (AID 657); settings: SH-SY5Y caspase-3 activation, DMSO zero, 10 µM staurosporine = 100%; series mostly up to 91.7 µM
# How it was run: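 Luminescent Caspase-Glo 3/7 read-out, 1 hr room temperature, follows 16 hours of compound treatment of SH-SY5Y cells at 37 °C. Normalization: DMSO basal, 10 uM staurosporine as 100%; AC50 values from Hill-equation concentration-response fits.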
# [7] = Cellular Toxicity (caspase-3) BJ (AID 658); settings: BJ fibroblasts, luminescence, normalized: DMSO 0%, staurosporine 100%; series mostly up to 91.7 µM
# How it was run: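 BJ human foreskin fibroblasts, 1000 cells/well, treated 16 hours at 37 °C in complete medium; caspase 3/7 activity by Caspase-Glo luminescence after 1 hr at room temperature. Normalized to DMSO and 10 uM staurosporine; AC50 from Hill fits.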
# [8] = Cellular Toxicity (caspase-3) MRC-5 (AID 659); settings: MRC-5 cells, luminescence, normalized: DMSO 0%, 10 µM staurosporine 100%; series mostly up to 91.7 µM
# How it was run: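 MRC-5 human normal lung fibroblasts, 1500 cells/well, treated 16 h at 37 °C in complete medium. Caspase 3/7 measured by Caspase-Glo luminescence after 1 h at room temperature. Normalized to DMSO and 10 uM staurosporine; AC50 from Hill fit.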
# [9] = Cellular Toxicity (caspase-3) Mesangial (AID 660); settings: mesangial cells, normalized: DMSO 0%, 100 µM tamoxifen 100%; series mostly up to 91.7 µM;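 note: combined caspase 3 and 7 activity read by Caspase-Glo luminescence; cells exposed to compound for 16 h before the caspase read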
# How it was run: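 Mesangial cells, 1000/well, 5 h settle at 37 °C; compound 16 h, 37 °C; Caspase-Glo 3/7 reagent 20 min RT; luminescence. Norm.: DMSO = 0%, tamoxifen 100 uM = 100%. AC50, Hill fit.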
# [10] = Cellular Toxicity (caspase-3) SK-N-SH (AID 661); settings: SK-N-SH caspase-3 activation, qHTS; series mostly up to 91.7 µM; note: potency is the fitted concentration of half-maximal effect
# How it was run: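 Human neuroblastoma SK-N-SH, 1500 cells/well, 5 hr pre-incubation, then compound 16 hr, 37 °C. Caspase-Glo 3/7 reagent, 1 hr RT, luminescence. Norm. to DMSO/10 uM staurosporine; Hill-fit AC50.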
# Sequence of 3',5'-cyclic-AMP phosphodiesterase 4B (Homo sapiens) (Q07343 whole entry, looked up): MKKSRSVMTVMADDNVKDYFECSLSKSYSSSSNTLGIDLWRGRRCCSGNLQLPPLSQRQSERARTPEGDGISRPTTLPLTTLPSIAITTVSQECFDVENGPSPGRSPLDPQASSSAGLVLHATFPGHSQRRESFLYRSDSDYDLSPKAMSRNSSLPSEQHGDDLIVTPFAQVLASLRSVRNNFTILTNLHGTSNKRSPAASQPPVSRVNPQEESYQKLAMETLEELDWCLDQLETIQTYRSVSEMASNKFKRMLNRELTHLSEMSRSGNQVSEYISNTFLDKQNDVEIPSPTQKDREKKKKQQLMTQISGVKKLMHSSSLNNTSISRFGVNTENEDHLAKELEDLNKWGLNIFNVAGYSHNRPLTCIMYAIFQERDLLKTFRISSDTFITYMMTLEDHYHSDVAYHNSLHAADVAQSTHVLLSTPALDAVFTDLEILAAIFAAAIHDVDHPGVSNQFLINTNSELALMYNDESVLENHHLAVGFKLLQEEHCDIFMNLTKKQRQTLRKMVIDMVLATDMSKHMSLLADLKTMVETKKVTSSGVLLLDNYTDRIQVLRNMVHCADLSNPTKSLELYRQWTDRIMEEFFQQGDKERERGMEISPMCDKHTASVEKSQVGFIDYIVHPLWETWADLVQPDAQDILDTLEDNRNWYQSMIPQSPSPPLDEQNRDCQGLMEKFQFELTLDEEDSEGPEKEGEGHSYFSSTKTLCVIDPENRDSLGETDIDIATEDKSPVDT
SMILES,Potency [1],outcome [2],outcome [3],Potency [4],outcome [5],outcome [6],outcome [7],outcome [8],outcome [9],Potency [10]
NC12CC3CC(CC(C3)C1)C2,inactive,–,–,–,–,–,–,–,–,–
NC(=O)NO,inactive,–,–,–,–,–,–,–,–,–
Nc1c2c(nc3ccccc13)CCCC2,–,inactive,inactive,inactive,inactive,inactive,inactive,inactive,inactive,inactive
COc1nc(C)nc(Cl)c1NC1=NCCN1,inactive,–,–,–,–,–,–,–,–,–
OCCN1CCN(CCCN2c3ccccc3Sc3ccc(C(F)(F)F)cc32)CC1,inactive,–,–,–,–,–,–,–,–,–
Nc1ccn([C@H]2CC[C@@H](CO)O2)c(=O)n1,–,inactive,inactive,inactive,inactive,inactive,inactive,inactive,inactive,inactive
Cc1cn([C@H]2C[C@H](N=[N+]=[N-])[C@@H](CO)O2)c(=O)[nH]c1=O,–,inactive,inactive,inactive,inactive,inactive,inactive,inactive,inactive,inactive
Cc1cn([C@H]2C=C[C@@H](CO)O2)c(=O)[nH]c1=O,–,inactive,inactive,inactive,inactive,inactive,inactive,inactive,inactive,inactive
Nc1nc2c(ncn2COC(CO)CO)c(=O)[nH]1,inactive,–,–,–,–,–,–,–,–,–
CC(C)C(=O)Nc1ccc([N+](=O)[O-])c(C(F)(F)F)c1,inactive,inactive,inactive,inactive,inactive,inactive,inactive,inactive,inactive,inactive
COc1ccc2c(c1)c(CC(=O)O)c(C)n2C(=O)c1ccc(Cl)cc1,inactive,inactive,inactive,inactive,inactive,inactive,inactive,inactive,inactive,inactive
CC(C)NCC(O)c1ccc(O)c(O)c1 (centres undefined),–,inactive,inactive,inactive,inactive,inactive,inactive,inactive,inactive,inactive
CCC1(c2ccccc2)C(=O)NCNC1=O,inactive,inactive,inactive,inactive,inactive,inactive,inactive,inactive,inactive,inactive
Cc1ccc(C(=O)Nc2ccc(S(=O)(=O)O)c3cc(S(=O)(=O)O)cc(S(=O)(=O)O)c23)cc1NC(=O)c1cccc(NC(=O)Nc2cccc(C(=O)Nc3cc(C(=O)Nc4ccc(S(=O)(=O)O)c5cc(S(=O)(=O)O)cc(S(=O)(=O)O)c45)ccc3C)c2)c1,inactive,–,–,–,–,–,–,–,–,–
COc1ccc2[nH]cc(CCNC(C)=O)c2c1,inactive,inactive,inactive,inactive,inactive,inactive,inactive,inactive,inactive,inactive
Clc1ccc2c(c1)C(N1CCNCC1)=Nc1ccccc1O2,inactive,–,–,–,–,–,–,–,–,–
NS(=O)(=O)c1cc2c(cc1Cl)NCNS2(=O)=O,inactive,inactive,inactive,inactive,inactive,inactive,inactive,inactive,inactive,inactive

SMILES,Potency [1],outcome [2],outcome [3],Potency [4],outcome [5],outcome [6],outcome [7],outcome [8],outcome [9],Potency [10]
Cn1c(=O)c2[nH]cnc2n(C)c1=O,inactive,inactive,inactive,inactive,inactive,inactive,inactive,inactive,inactive,inactive
Cn1cnc2c1c(=O)[nH]c(=O)n2C,inactive,–,–,–,–,–,–,–,–,–
CN(C)CCCN1c2ccccc2CCc2ccc(Cl)cc21,inactive,–,–,–,–,–,–,–,–,–
O=c1[nH]cc(F)c(=O)[nH]1,inactive,inactive,inactive,inactive,inactive,inactive,inactive,inactive,inactive,inactive
COc1cc2c(c(OC)c1OC)-c1ccc(OC)c(=O)cc1[C@@H](NC(C)=O)CC2,inactive,inactive,inactive,3.98 nM (active) and 3.16 nM (active),inactive,inactive,inactive,inactive,inactive,200 nM (active) and 251 nM (active)
NCCS(=O)(=O)O,inactive,inactive,inactive,inactive,inactive,inactive,inactive,inactive,inactive,inactive
N[C@@H](Cc1c[nH]c2ccc(O)cc12)C(=O)O,inactive,inactive,inactive,inactive,inactive,inactive,inactive,inactive,inactive,inactive
Cn1c(=O)c2c(ncn2C)n(C)c1=O,inactive,inactive,inactive,inactive,inactive,inactive,inactive,inactive,inactive,inactive
COc1ccc(CCN(C)CCCC(C#N)(c2ccc(OC)c(OC)c2)C(C)C)cc1OC (centres undefined),–,inactive,inactive,inactive,inactive,inactive,inactive,inactive,inactive,inactive
CCOC(=O)c1ncn2c1CN(C)C(=O)c1cc(F)ccc1-2,inactive,–,–,–,–,–,–,–,–,–
CCOC(=O)C(C)(C)Oc1ccc(Cl)cc1,inactive,–,–,–,–,–,–,–,–,–
Clc1ccc(C(c2ccccc2Cl)C(Cl)Cl)cc1 (centres undefined),–,inactive,inactive,inactive,inactive,inactive,inactive,inactive,inactive,–
CN(C)c1nc(N(C)C)nc(N(C)C)n1,inactive,–,–,–,–,–,–,–,–,–
Cc1ccc(-c2cc(C(F)(F)F)nn2-c2ccc(S(N)(=O)=O)cc2)cc1,–,inactive,inactive,inactive,inactive,inactive,inactive,inactive,–,inactive
O=C1c2c(O)ccc(O)c2C(=O)c2c(NCCNCCO)ccc(NCCNCCO)c21,inactive,–,–,–,–,–,–,–,–,–
O=c1c(-c2ccc(O)cc2)coc2cc(O)cc(O)c12,–,–,inactive,inactive,inactive,–,inactive,inactive,inactive,inactive
CC(COc1ccccc1)N(CCCl)Cc1ccccc1 (centres undefined),–,–,–,–,inactive,inactive,–,inactive,inactive,–
